Consider 91 molecules from PubChem BioAssay AID602440 (Sanford-Burnham Center for Chemical Genomics, 2012).

Molecules are shown by their SMILES. The campaign covered roughly 360,000 compounds. About 2,300 (0.64%) were called active. Rule as the data show it: active = inhibition mostly above about 40% (no sharp cut-off); inactive = mostly below about 27%. The entries come from a sample that favours actives as a whole.

In general, inhibition refers to the drop in the measured response relative to a control, in per cent.

Sentrin-specific protease 8 (Homo sapiens), sequence (Q96LD8 whole entry, looked up): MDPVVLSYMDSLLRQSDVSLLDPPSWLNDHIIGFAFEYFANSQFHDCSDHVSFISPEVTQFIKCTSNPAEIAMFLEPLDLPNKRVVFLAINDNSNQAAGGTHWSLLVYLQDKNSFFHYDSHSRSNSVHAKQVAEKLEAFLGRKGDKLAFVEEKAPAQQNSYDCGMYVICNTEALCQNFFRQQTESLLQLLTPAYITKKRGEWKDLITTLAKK

This assay concerns the target Sentrin-specific protease 8 (Homo sapiens) (UniProt Q96LD8). Kind of assay: human SENP8 protease inhibitors, primary screen, biochemical, fluorescence, Nedd8 protein substrate, uHTS (AID 602440). The settings on record: recombinant SENP8, Nedd8 substrate fluorescence; at 20 µM; active compounds read high.
Take `CCN(C(=O)COc1cccnc1[N+](=O)[O-])C1CCS(=O)(=O)C1` (stereo unspecified): the inhibition was 11.8% (inactive).
As for `CCOC(=O)C1CCCN(C(=O)c2ccc(C)c(F)c2)CC1` (stereo unspecified), the figure is 40.6% (active); as for `Cc1cc(C)nc(N2C(=O)CC(Cc3ccccc3)C2=O)n1` (stereo unspecified), 2.8% (inactive); as for `CC(C)c1ccc(NC(=O)[C@@H](NC(=O)N2CC(=O)Nc3ccccc32)C(C)C)cc1`, 8.3% (inactive).
As for `Cc1nc(SCC(=O)c2ccccc2)c([N+](=O)[O-])[nH]1`, the figure is 41.9% (active).
Then `COC(=O)C(C)N=Cc1ccccc1` (stereo unspecified), with 0.2% (inactive); and `CN(Cc1ccccc1)C(=O)CCNC(=O)Cn1cnc2ccccc2c1=O`, with 16.4% (inactive).
Take `CN(C)S(=O)(=O)c1ccc(C(=O)NCC2(N3CCOCC3)CCCCC2)cc1`: the inhibition is 5.2% (inactive).
As for `CN(C)C(=O)c1cccc(-c2cnc3c(NC=O)cc(-c4ccc(C(=O)N5CCOCC5)cc4)cn23)c1`, the figure is -177% (inactive).
Then `CCc1ccccc1NC(=O)c1ccc2c(c1)CCN2S(C)(=O)=O`, with 22.2% (inactive); and `Cc1cc(N2C(=O)C(=O)/C(=C(/O)c3ccc(Cl)cc3)C2c2cccc(Br)c2)no1` (stereo unspecified), with -138% (inactive).
Then `O=C(Nc1ccc2c(c1)[C@@H]1C[C@@H](CC(=O)N3CCCCC3)O[C@@H](CO)[C@@H]1O2)NC1CCCCC1`, with 15.5% (inactive); and `Cc1nc(C(=O)NCc2ccccc2)sc1C1(C)CC(c2cccnc2)=NO1` (stereo unspecified), with 8.5% (inactive).
On to `CC(=O)N1C(=O)/C(=C2\SC(=S)N(NC(=O)c3ccc(O)cc3)C2=O)c2ccccc21`, for which the inhibition was 53.5% (active).
As for `CCOCCCNC(=O)c1c[nH]c2cc(C)ccc2c1=O`, the figure is 5.8% (inactive); as for `O=C(NNc1nc(N2CCCC2)nc(N2CCCC2)n1)c1ccccc1`, 5.2% (inactive).
Turning to `CCCCN(CC(=O)NC(C)(C)C)C(=O)C(=O)Nc1ccc2c(c1)OCCO2`, the inhibition is 17% (inactive).
Then `Cc1cc(C=O)c(C)n1-c1ccc(NC2CCCCC2)c([N+](=O)[O-])c1`, with 56.6% (active).
Then `Cc1cc(NC(=O)COC(=O)COc2ccc(Cl)cc2C)c([N+](=O)[O-])cc1C`, with 7.4% (inactive); and `CC(NC(=O)C1CCC(CNc2c(N3CCOCC3)c(=O)c2=O)CC1)c1ccccc1` (stereo unspecified), with 9.1% (inactive); and `COc1cc2[nH]c(=S)n(Cc3ccc(C)o3)c(=O)c2cc1OC`, with 20% (inactive).
As for `COc1cc(C(=S)N2CCOCC2)cc(OC)c1OC(=O)c1ccc([N+](=O)[O-])cc1[N+](=O)[O-]`, the figure is 11.9% (inactive); as for `O=C(c1ccccc1)N1CCN(c2ccc([N+](=O)[O-])c(NCc3ccco3)c2)CC1`, 41.8% (active); as for `Cc1ccccc1C(=O)NNC(=O)CN1C(=O)c2ccccc2C1=O`, 21.1% (inactive).
Turning to `CCc1ccc(-c2nnn(Cc3nn[nH]n3)n2)cc1`, the inhibition is 41.5% (active).
As for `O=C(Cc1ccccc1)Nc1ccc(C(=O)Nc2ccccc2C(=O)O)cc1`, the figure is -13.4% (inactive); as for `Cc1ccc(NC(=O)CN(C)C(=O)c2cccc(S(=O)(=O)N3CCCC3)c2)cc1`, 18.7% (inactive).
Then `CCc1nnc(NC(=O)CSc2nc3ccccc3c(=O)n2CCCOC)s1`, with 23.2% (inactive); and `CC(=O)N/C(=C\c1ccc(F)cc1)C(=O)NC(Cc1ccccc1)C(=O)O` (stereo unspecified), with 2.6% (inactive); and `CC(=O)Nc1ccc(S(=O)(=O)N2CCC(NC(=O)c3ccccc3)CC2)cc1`, with 9% (inactive).
Turning to `COc1ccc(C(C(=O)NC2CCCCC2)N(C(=O)Cc2c[nH]c3ccccc23)c2ccccc2)cc1OC` (stereo unspecified), the inhibition is -12.6% (inactive).
Then `COC(=O)c1ccccc1NC(=O)C1CCN(C(=O)N2CCOc3ccccc32)CC1`, with -37.2% (inactive); and `O=C1c2ccccc2C(=O)C1c1ccccc1`, with 4.5% (inactive).
As for `COc1ccc(C(=O)CCc2ccccc2O)c(OC)c1`, the figure is 9.3% (inactive).
Then `COc1ccc(S(=O)(=O)/N=C2\C=C(NS(=O)(=O)c3ccccc3)C(=O)c3ccccc32)cc1`, with 70% (active); and `O=C(C/C(=N\NC(=O)c1ccccc1Br)C(F)(F)F)c1cccs1`, with 25.6% (inactive); and `Cc1nc2ccccc2c(=O)n1-c1ccc(NS(=O)(=O)c2ccc(F)cc2F)cc1`, with 5.4% (inactive).
For `CCOc1ccc(NC(=O)CCNC(=O)c2ccc(Br)cc2)cc1`, the inhibition was 0.3% (inactive).
Then `CN(C(=O)c1cccc(NC(=O)Cc2ccc([N+](=O)[O-])cc2)c1)C1CCC1`, with 19.5% (inactive); and `Cc1cccc(N2CCN(c3ccc(C(N)=O)cc3[N+](=O)[O-])CC2)c1C`, with 15.7% (inactive).
For the molecule `Cc1ccc(Cl)c(OCC(=O)N2CCc3ccccc3C2)c1`, the inhibition is 20.7% (inactive).
Then `COc1ccc(NC(=O)CSc2nnnn2-c2cccc(OC)c2)cc1`, with 10.5% (inactive); and `C=CCOc1ccc(/C=C2\SC(=S)N(CCC(=O)O)C2=O)cc1`, with 40.8% (active).
`COC(=O)C1=C(C(=O)OC)C(c2cc([N+](=O)[O-])ccc2O)c2sc(=O)[nH]c2S1` (stereo unspecified): the inhibition is 38.8% (inactive).
Take `COC(=O)N(C)C[C@@H]1OCc2cnnn2CCCC(=O)N([C@@H](C)CO)C[C@@H]1C`: the inhibition is 18.6% (inactive).
Then `Cn1c2c(c(=O)n(C)c1=O)C(c1ccc(O)cc1)Nc1ccccc1O2` (stereo unspecified), with 23% (inactive); and `Cc1ccc(S(=O)(=O)NC(=O)COc2ccccc2C)cc1`, with 12.8% (inactive); and `CCn1c2ccc(F)cc2c2nnc(SCCN3CCOCC3)nc21`, with 11.3% (inactive).
In the case of `CCOC(=O)c1c(C)oc(C)c(C(=O)OCC)c1=O`, the inhibition was 11.2% (inactive).
For the molecule `O=C(c1ccccc1F)N(Cc1ccccc1)Cc1ccccc1`, the inhibition is 7.7% (inactive).
For the molecule `NC1=CC(=O)C(=O)c2cccnc21`, the inhibition was 95% (active).
Take `CC(C)Cc1nnc(NC(=O)CCNC(=O)c2ccccc2Cl)s1`: the inhibition was 8.4% (inactive).
Then `Cc1ccc(S(=O)(=O)N2CCN(CC(=O)N/N=C/c3ccc(Br)s3)CC2)cc1`, with 6% (inactive); and `CCOC(=O)c1cc(NC(=O)SCC(=O)O)c(C)nc1C`, with -84.4% (inactive).
As for `Cc1ccccc1NCC(=O)N/N=C\c1ccc([N+](=O)[O-])s1`, the figure is 45.1% (active); as for `O=C(N/N=C/c1ccc(Br)o1)c1cncc(Br)c1`, -18.2% (inactive); as for `COc1cc2c(cc1OC)C(=O)NCC(C)(C)O2`, 15.5% (inactive).
Then `CN(CC(=O)NNC(=O)CNC(=O)c1ccccc1Cl)S(=O)(=O)c1ccc(Cl)cc1`, with 10.1% (inactive); and `CCCc1ccc(C(=O)COC(=O)CN2C(=O)NC3(CCCCC3C)C2=O)cc1` (stereo unspecified), with 9.6% (inactive); and `CCc1cccc(C)c1NC(=O)COC(=O)Cc1ccsc1`, with -35.2% (inactive).
Turning to `O=C1C=C(NS(=O)(=O)c2ccccc2)C(=O)c2ccccc21`, the inhibition was 51.3% (active).
Then `CCOC(=O)C(=O)Nc1nc(-c2ccccc2)c(CC)s1`, with 16.8% (inactive).
Then `CCc1nnc(NC(=O)CCN(c2ccc(C)cc2)S(=O)(=O)c2ccccc2)s1`, with 14.8% (inactive).
Then `COc1ccc(Br)cc1/C=N/Nc1ccc(S(=O)(=O)Nc2ccccc2C(=O)O)cc1[N+](=O)[O-]`, with 46.4% (active).
Consider `CCC(C)(C)NC(=O)C(c1ccc(O)cc1)N(Cc1ccco1)C(=O)CCC(=O)Nc1ccccn1` (stereo unspecified), for which the inhibition is -20.6% (inactive).
As for `CCN1C(=O)[C@H]2[C@@H](c3ccc(C(F)(F)F)cc3)N[C@]3(CCCN(Cc4ccc(Br)cc4)C3=O)[C@H]2C1=O`, the figure is 3.9% (inactive); as for `CCc1ccccc1NC1c2ccccc2C(=O)N1c1cccnc1` (stereo unspecified), 41% (active); as for `CCN(CC)c1ccc(S(=O)(=O)N2CCCCC2)cc1NC(=O)C1=COCCO1`, 5.2% (inactive).
Then `CCN1C(=O)C(CC(=O)Nc2cc(C)ccc2C)SC1=Nc1ccc(S(N)(=O)=O)cc1` (stereo unspecified), with 13.6% (inactive); and `O=[N+]([O-])c1ccc(N2CCSCC2)cc1O`, with 57% (active); and `CONC(=O)c1cc(OCC(F)(F)F)ccc1OCC(F)(F)F`, with 21.1% (inactive).
As for `CCCCC1=CC2=CC(=O)C(C)(OC(=O)CC)C(=O)C2=CN1CCCOC(C)C` (stereo unspecified), the figure is -190% (inactive); as for `NN=C(NN=Cc1ccccc1)c1ccccc1`, 49.4% (active); as for `CC(CCn1cccn1)NC(=O)CCc1nnc(CCc2ccccc2)o1` (stereo unspecified), 7.6% (inactive).
For `O=P(O)(CP(=O)(c1ccccc1)c1ccccc1)c1ccccc1`, the inhibition is 10.2% (inactive).
Then `CCN(CC(=O)NC(C)C)C(=O)c1cc(S(=O)(=O)N2CCCCC2)ccc1N1CCCCC1`, with 2.8% (inactive).
Consider `O=C(CCN1C(=O)COc2ccccc21)NCCCN1CCN(c2ccc(F)cc2)CC1`, for which the inhibition was 12.7% (inactive).
Turning to `COc1ccc(NC(=O)CCNS(=O)(=O)c2ccc3c(c2)c(=O)n(C)c(=O)n3C)cc1OC`, the inhibition was 9.5% (inactive).
Take `C=CCOc1ccc(C(=O)Nc2ccccc2C(=O)N2CCCC2)cc1`: the inhibition was 0.4% (inactive).
Then `CC1=C/C(=N\OS(=O)(=O)c2ccccc2)C=CC1=O`, with 52.9% (active); and `CCCN1C(=O)C(Cc2nc3ccccc3c(=O)n2-c2ccccc2)c2cc(C)ccc21` (stereo unspecified), with 12.4% (inactive).
As for `CC[n+]1cc(C)ccc1/C=C/c1ccc(N(C)C)cc1`, the figure is 18.1% (inactive).
As for `CN(C)C(=O)c1ccc(NC(=O)c2ccccc2-c2ccccc2)cc1`, the figure is 4.2% (inactive); as for `CC1(C)Cc2cccc(OCC(N)=O)c2O1`, 20.9% (inactive); as for `COc1cc(C(F)(F)F)c(C(=O)N(C)c2ccc(Cl)cc2)cn1`, -0.9% (inactive).
On to `COC(=O)C1=C(C(=O)c2ccc(C)cc2)C(c2ccccc2)n2nnnc2N1` (stereo unspecified), for which the inhibition is 44.3% (active).
Then `Cn1nc(C(F)(F)F)c(C(=O)Nc2cccc(C(F)(F)F)c2)c1SCc1ccc(Cl)cc1`, with 5.4% (inactive); and `CCS(=O)(=O)Nc1ccc(C(=O)NCCSc2ccccc2)cc1`, with 23.1% (inactive).
As for `Cc1oc2c(c1C(=O)N1CCOCC1)C(=O)c1ccccc1C2=O`, the figure is 61.3% (active).
As for `OCc1n[nH]c(CO)n1`, the figure is 6.5% (inactive); as for `Cc1ccc(NC(=O)COC(=O)CN2CCSC2=O)cc1F`, 14.3% (inactive).
